Measurements published in PubChem BioAssay (EPA / NIEHS).
“And” between values parts separate entries of the source, which are not always exact repeats. Identical values can stand only once. Some structures have more than one record in an assay (separate samples or runs), and their calls can disagree. The source made the active and inactive calls. Rule for the calls: active = hit-call score of the fitted dose curve at least 0.9, where 1 is the maximum; inactive = score below 0.9.

How the values were obtained:
[1] = ATG_E_Box_CIS: Attagene CIS-FACTORIAL HepG2 Assay for human Enhancer Box (E-box) (AID 2282936); conditions: HepG2 E-box cis-reporter transcription, actives raise or lower the signal
Outline: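 Multiplexed CIS reporter system in transiently transfected HepG2 cells measures native transcription factor activity. Reporter RNA after 24 h exposure is profiled by RT-PCR-capillary electrophoresis.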

[2] = ATG_M_61_CIS: Attagene CIS-FACTORIAL HepG2 Assay for M61 Transcription Factor (Internal Marker) (AID 2282937); conditions: HepG2 Attagene CIS-FACTORIAL M61 internal marker reporter; actives raise or lower the signal
Outline: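 Using transiently transfected HepG2 liver cells, reporter transcript levels were assessed 24 h post-dosing by RT-PCR and capillary electrophoresis. Changes in either direction were fitted relative to DMSO controls.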

[3] = ATG_EGR_CIS: Attagene CIS-FACTORIAL HepG2 Assay for human Early Growth Response 1 (EGR1) (AID 2282938); conditions: HepG2 Attagene CIS-FACTORIAL EGR reporter mRNA; actives raise or lower the signal
Outline: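 Fluorescent capillary-electrophoresis signal of reporter cDNA fragments serves as read-out. HepG2 cells bear transiently transfected cis-promoter reporter units and are exposed 24 h; gain- or loss-of-signal is fitted against DMSO.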

[4] = ATG_M_19_CIS: Attagene CIS-FACTORIAL HepG2 Assay for M19 Transcription Factor (Internal Marker) (AID 2282939); conditions: HepG2 Attagene CIS-FACTORIAL M19 internal marker reporter; actives raise or lower the signal
Outline: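 Transfect HepG2 with MRTU reporter library → dose chemical, 24 h → isolate total RNA, reverse-transcribe with oligo(dT) → PCR, 6-FAM label, HpaI cut (2 h, 37 C) → capillary electrophoresis. Bidirectional fit vs DMSO.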

[5] = ATG_ERE_CIS: Attagene CIS-FACTORIAL HepG2 Assay for Estrogen Response Element (ERE) (AID 2282940); conditions: HepG2 ERE cis-reporter, Attagene RNA transcript; actives raise or lower the signal
Outline: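 Transient MRTU transfection of human HepG2; cis-element promoters; 24 h dosing; total RNA → RT (oligo dT) → PCR → 6-FAM primer extension → HpaI digest → CE fluorescence. Bidirectional fit, DMSO baseline.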

[6] = ATG_Ets_CIS: Attagene CIS-FACTORIAL HepG2 Assay for human Erythroblast Transformation Specific (ETS) (AID 2282941); conditions: HepG2 ETS cis-reporter transcription, actives raise or lower the signal
Outline: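 Human HepG2 hepatoma cells were transiently transfected with promoter-driven reporter constructs and treated for 24 hours. Reporter transcripts were quantified by RT-PCR with fluorescent primer extension; bidirectional curve fitting used DMSO as reference.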

[7] = molecular target: Hepatocyte nuclear factor 3-beta (Homo sapiens) (UniProt Q9Y261); test: ATG_FoxA2_CIS: Attagene CIS-FACTORIAL HepG2 Assay for human Forkhead box A2 (FOXA2) (AID 2282942); conditions: HepG2 cis-reporter transcription factor activity, 24 h; actives raise or lower the signal
Outline: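 Fluorescence signal of reporter cDNA fragments, separated by capillary electrophoresis, reflects endogenous transcription factor activity in transfected HepG2 after 24 h. Both increases and decreases fitted against DMSO.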

[8] = ATG_FoxO_CIS: Attagene CIS-FACTORIAL HepG2 Assay for human Forkhead box O (FoxO) (AID 2282943); conditions: HepG2 Attagene cis-reporter, FoxO element, mRNA; actives raise or lower the signal
Outline: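 HepG2 cells transiently transfected with cis-promoter-driven multiple reporter transcription units; 24 h after chemical dosing, reporter mRNA quantified by RT-PCR, fluorescent primer extension, HpaI digestion and capillary electrophoresis. Bidirectional fitting versus DMSO baseline.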

[9] = ATG_GATA_CIS: Attagene CIS-FACTORIAL HepG2 Assay for human GATA Binding Protein (AID 2282944); conditions: HepG2 GATA cis-element reporter, Attagene multiplex mRNA; actives raise or lower the signal
Outline: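 Transient MRTU transfection, HepG2, 24 h compound exposure. Total RNA → oligo(dT) RT → PCR → 6-FAM primer extension → HpaI cut → CE. Bidirectional fit vs DMSO.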

[10] = ATG_GLI_CIS: Attagene CIS-FACTORIAL HepG2 Assay for human Zinc Finger Protein GLI1 (AID 2282945); conditions: HepG2, Attagene cis-factorial reporter mRNA, GLI element; actives raise or lower the signal
Outline: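 HepG2 cells transiently transfected with cis-promoter multiplexed reporter units report endogenous transcription factor activity. After 24 h chemical exposure, reporter mRNA was quantified by RT-PCR, 6-FAM labelling, HpaI digestion and capillary electrophoresis, with bidirectional fitting against DMSO.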

[11] = ATG_M_32_CIS: Attagene CIS-FACTORIAL HepG2 Assay for M32 Transcription Factor (Internal Marker) (AID 2282949); conditions: HepG2 Attagene cis-factorial M32 reporter, mRNA; actives raise or lower the signal;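 note: background control marker of the multiplexed CIS panel rather than a real target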
Outline: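 Fluorescent capillary electrophoresis peaks of HpaI-digested, FAM-labelled RT-PCR reporter products give the signal. Source: transiently transfected human liver HepG2 cells, 24 h after chemical dosing; bidirectional fitting against DMSO.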

[12] = ATG_M_06_CIS: Attagene CIS-FACTORIAL HepG2 Assay for M06 Transcription Factor (Internal Marker) (AID 2282950); conditions: HepG2 Attagene CIS-FACTORIAL M06 internal marker reporter; actives raise or lower the signal
Outline: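 Read-out is fluorescence of labelled reporter cDNA fragments resolved by capillary electrophoresis after RT-PCR. Cells: HepG2 carrying transfected cis-promoter reporter units, treated 24 h. Gain or loss of signal fitted relative to DMSO.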

[13] = molecular target: Hypoxia-inducible factor 1-alpha (Homo sapiens) (UniProt Q16665); test: ATG_HIF1a_CIS: Attagene CIS-FACTORIAL HepG2 Assay for human Hypoxia Inducible Factor 1 (HIF1A) (AID 2282951); conditions: HepG2 Attagene cis-factorial HIF1a reporter transcription; actives raise or lower the signal
Outline: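 Endogenous-TF cis reporter readout, human HepG2 cells, 24 h incubation; mRNA detected via RT-PCR and capillary electrophoresis fluorescence; DMSO-normalised bidirectional fitting.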

[14] = molecular target: Hepatocyte nuclear factor 6 (Homo sapiens) (UniProt Q9UBC0); test: ATG_HNF6_CIS: Attagene CIS-FACTORIAL HepG2 Assay for human Hepatocyte Nuclear Factor 6 (HNF6) (AID 2282952); conditions: HepG2 Attagene cis-factorial HNF6 reporter transcription; actives raise or lower the signal
Outline: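 Multiplexed mRNA reporter assay in transfected HepG2; 24 h dosing; RT-PCR plus capillary electrophoresis fluorescence; DMSO-referenced bidirectional curve fitting.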

[15] = molecular target: Heat shock factor protein 1 (Homo sapiens) (UniProt Q00613); test: ATG_HSE_CIS: Attagene CIS-FACTORIAL HepG2 Assay for human Heat Shock Transcription Factor 1 (HSE) (AID 2282953); conditions: HepG2 HSE cis-reporter, Attagene RNA transcription; actives raise or lower the signal
Outline: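 HepG2, transient MRTU transfection, cis-promoter reporters (endogenous TF activity). 24 h compound. RNA → oligo(dT) RT → PCR → 6-FAM primer extension → HpaI cut → CE. Bidirectional fit vs DMSO.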

[16] = ATG_MRE_CIS: Attagene CIS-FACTORIAL HepG2 Assay for human Metal Responsive Element (MRE) (AID 2282954); conditions: HepG2 MRE cis-reporter transcription, Attagene multiplex; actives raise or lower the signal
Outline: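 Step one: transfect HepG2 with cis-regulated reporter units. Step two: dose 24 h. Step three: isolate RNA, RT-PCR, 6-FAM label, HpaI digest, capillary electrophoresis. Fit bidirectionally to DMSO.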

[17] = ATG_PBREM_CIS: Attagene CIS-FACTORIAL HepG2 Assay for human Phenobarbital-responsive Enhancer Module (PBREM) (AID 2282955); conditions: HepG2 PBREM cis-reporter, Attagene multiplexed transcription; actives raise or lower the signal
Outline: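 Readout: reporter mRNA, fluorescent RT-PCR fragments separated by capillary electrophoresis. System: HepG2 transiently transfected with cis-regulated reporter units. Exposure: 24 h. Analysis: bidirectional, DMSO baseline.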

[18] = molecular target: Bile acid receptor (Homo sapiens) (UniProt Q96RI1); test: ATG_IR1_CIS: Attagene CIS-FACTORIAL HepG2 Assay for human Nuclear Receptor Subfamily 1 Group H Member 4 (NR1H4), IR1 submotif (AID 2282946); conditions: IR1 reporter transcription, actives raise or lower the signal
Outline: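 Transient MRTU transfection, HepG2; 24 h dosing; RNA → RT-PCR → 6-FAM primer extension → HpaI digest → capillary electrophoresis fluorescence. Gain/loss of signal fitted relative to DMSO.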

[19] = ATG_GRE_CIS: Attagene CIS-FACTORIAL HepG2 Assay for human Glucocorticoid Response Elements (GRE) (AID 2282947); conditions: HepG2 GRE cis-reporter, Attagene multiplex mRNA; actives raise or lower the signal
Outline: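 Following 24 h chemical exposure of transiently transfected HepG2 cells, total RNA was reverse-transcribed and reporter cDNA amplified, fluorescently labelled and sized by capillary electrophoresis. Signal gain or loss was fitted relative to DMSO vehicle.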

[20] = ATG_ISRE_CIS: Attagene CIS-FACTORIAL HepG2 Assay for human Interferon Regulatory Factor 1 (IRF1) binding to an Interferon-Stimulated Response Element (ISRE) (AID 2282948); conditions: HepG2 ISRE cis-reporter (Attagene), mRNA transcription readout; actives raise or lower the signal
Outline: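 Cell-based cis-reporter assay; HepG2; 24 h exposure; reporter mRNA by RT-PCR plus capillary electrophoresis fluorescence; activity in either direction scored relative to DMSO.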

Measured: AC50

Bile acid receptor (Homo sapiens), sequence (Q96RI1 whole entry, looked up): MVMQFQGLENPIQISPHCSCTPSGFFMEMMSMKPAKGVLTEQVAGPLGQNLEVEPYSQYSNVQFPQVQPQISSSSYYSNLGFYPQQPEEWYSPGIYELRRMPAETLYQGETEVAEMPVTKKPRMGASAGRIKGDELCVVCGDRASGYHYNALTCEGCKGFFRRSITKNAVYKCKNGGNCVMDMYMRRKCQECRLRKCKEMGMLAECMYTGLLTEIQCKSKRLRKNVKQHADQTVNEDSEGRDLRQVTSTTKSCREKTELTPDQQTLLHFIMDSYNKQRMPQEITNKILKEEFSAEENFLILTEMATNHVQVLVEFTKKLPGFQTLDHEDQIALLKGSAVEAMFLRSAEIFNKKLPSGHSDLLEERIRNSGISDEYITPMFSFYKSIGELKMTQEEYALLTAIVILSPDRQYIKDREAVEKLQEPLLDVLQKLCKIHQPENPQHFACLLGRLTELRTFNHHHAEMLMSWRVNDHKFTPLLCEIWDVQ
Hepatocyte nuclear factor 6 (Homo sapiens), sequence (Q9UBC0 whole entry, looked up): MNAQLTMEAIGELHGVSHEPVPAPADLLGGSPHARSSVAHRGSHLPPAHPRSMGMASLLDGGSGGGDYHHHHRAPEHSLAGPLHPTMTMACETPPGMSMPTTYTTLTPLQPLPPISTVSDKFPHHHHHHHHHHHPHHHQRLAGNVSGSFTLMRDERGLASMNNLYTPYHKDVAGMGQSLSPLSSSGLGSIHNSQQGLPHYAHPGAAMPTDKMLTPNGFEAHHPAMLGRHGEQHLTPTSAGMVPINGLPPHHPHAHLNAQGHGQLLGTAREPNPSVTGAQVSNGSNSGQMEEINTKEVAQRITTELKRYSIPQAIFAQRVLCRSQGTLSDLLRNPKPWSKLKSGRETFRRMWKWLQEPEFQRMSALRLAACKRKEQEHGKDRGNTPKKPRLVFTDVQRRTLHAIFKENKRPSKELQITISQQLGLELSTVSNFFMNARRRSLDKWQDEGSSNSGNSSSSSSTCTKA
Hepatocyte nuclear factor 3-beta (Homo sapiens), sequence (Q9Y261 whole entry, looked up, the tested form may be a part): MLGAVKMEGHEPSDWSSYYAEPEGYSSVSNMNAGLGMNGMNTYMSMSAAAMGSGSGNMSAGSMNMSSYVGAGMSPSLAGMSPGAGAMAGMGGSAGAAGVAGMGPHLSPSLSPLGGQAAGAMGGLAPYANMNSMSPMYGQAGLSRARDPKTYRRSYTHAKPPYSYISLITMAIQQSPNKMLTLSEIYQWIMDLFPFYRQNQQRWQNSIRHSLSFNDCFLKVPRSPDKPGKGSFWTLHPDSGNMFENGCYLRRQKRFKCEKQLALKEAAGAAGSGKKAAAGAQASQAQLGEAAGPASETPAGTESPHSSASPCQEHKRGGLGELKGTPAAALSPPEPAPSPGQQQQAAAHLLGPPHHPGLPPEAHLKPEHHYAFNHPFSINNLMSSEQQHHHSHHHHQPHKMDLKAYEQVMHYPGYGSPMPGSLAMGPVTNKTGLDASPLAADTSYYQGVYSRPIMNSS
Hypoxia-inducible factor 1-alpha (Homo sapiens), sequence (Q16665 whole entry, looked up): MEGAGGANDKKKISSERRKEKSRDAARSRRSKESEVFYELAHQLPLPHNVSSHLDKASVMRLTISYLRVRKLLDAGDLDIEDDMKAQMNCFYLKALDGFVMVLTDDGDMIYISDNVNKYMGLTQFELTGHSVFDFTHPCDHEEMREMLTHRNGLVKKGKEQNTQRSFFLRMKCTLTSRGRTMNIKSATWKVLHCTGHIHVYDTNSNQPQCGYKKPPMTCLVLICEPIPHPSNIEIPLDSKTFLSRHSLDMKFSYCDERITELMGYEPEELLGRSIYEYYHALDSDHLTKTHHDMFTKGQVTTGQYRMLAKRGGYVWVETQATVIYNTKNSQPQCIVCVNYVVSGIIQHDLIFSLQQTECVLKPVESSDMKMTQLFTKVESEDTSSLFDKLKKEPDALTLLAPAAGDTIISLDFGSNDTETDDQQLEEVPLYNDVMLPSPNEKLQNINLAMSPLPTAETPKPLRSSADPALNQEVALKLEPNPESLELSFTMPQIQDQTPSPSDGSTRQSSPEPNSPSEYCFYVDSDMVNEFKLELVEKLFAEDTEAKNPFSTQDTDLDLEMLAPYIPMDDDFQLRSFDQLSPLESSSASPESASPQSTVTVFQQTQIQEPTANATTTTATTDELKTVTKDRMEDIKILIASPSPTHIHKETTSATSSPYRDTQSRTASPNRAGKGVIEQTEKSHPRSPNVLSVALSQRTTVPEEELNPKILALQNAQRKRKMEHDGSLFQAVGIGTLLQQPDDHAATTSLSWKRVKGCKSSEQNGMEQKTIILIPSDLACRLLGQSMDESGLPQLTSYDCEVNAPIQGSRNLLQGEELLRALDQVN
Heat shock factor protein 1 (Homo sapiens), sequence (Q00613 whole entry, looked up): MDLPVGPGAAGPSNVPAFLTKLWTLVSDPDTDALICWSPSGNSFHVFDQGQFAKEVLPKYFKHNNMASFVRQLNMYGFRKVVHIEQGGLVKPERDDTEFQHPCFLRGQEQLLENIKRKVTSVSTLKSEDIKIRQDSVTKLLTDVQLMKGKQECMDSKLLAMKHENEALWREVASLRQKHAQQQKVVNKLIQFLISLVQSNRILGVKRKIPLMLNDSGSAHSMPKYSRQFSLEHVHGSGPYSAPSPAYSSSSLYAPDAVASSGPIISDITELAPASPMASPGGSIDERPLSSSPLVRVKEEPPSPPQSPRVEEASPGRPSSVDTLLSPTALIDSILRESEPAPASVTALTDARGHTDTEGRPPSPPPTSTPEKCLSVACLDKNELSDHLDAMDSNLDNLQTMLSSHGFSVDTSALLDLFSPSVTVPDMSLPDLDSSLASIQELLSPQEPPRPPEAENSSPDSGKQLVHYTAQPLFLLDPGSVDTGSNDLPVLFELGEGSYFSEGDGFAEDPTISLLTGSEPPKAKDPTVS

Cc1cc(-c2ccc(N)c(C)c2)ccc1N
active: [5] 14.6 µM and 12.8 µM
inactive: [1] | [2] | [3] | [4] | [6] | [7] | [8] | [9] | [10] | [11] | [12] | [13] | [14] | [15] | [16] | [17]

Cc1cccc(C)c1N
inactive: [1] | [2] | [3] | [4] | [5] | [6] | [7] | [8] | [9] | [10] | [18] | [19] | [20] | [11] | [12] | [13] | [14] | [15] | [16]

Sc1ccccc1
active: [5] 27.1 µM and 100 µM | [15] 160 µM
inactive: [1] | [2] | [3] | [4] | [6] | [7] | [8] | [9] | [10] | [19] | [11] | [12] | [13] | [14] | [15] | [16] | [17]

CC(C)(c1ccccc1)c1ccc(O)cc1
inactive: [1] | [2] | [3] | [4] | [6] | [7] | [8] | [9] | [10] | [18] | [19] | [20] | [11] | [12] | [13] | [14] | [15] | [16] | [17]
active: [3] 48.7 µM | [5] 435 nM [middle of 4 runs] | [9] 52.1 µM | [10] 55.4 µM | [18] 33.4 µM | [19] 51.3 µM | [13] 52.5 µM and 12.7 µM | [15] 54.7 µM | [16] 33.4 µM and 52.1 µM and 43.1 µM | [17] 33.4 µM

Cc1ccccc1O
inactive: [1] | [2] | [3] | [4] | [5] | [6] | [7] | [8] | [9] | [10] | [19] | [20] | [11] | [12] | [13] | [14] | [15] | [16] | [17]

CN(C)c1nc(=O)n(C2CCCCC2)c(=O)n1C
inactive: [1] | [2] | [3] | [4] | [5] | [6] | [7] | [8] | [9] | [10] | [18] | [20] | [11] | [12] | [14] | [15] | [16] | [17]

CCCN(CCC)N=O
active: [5] 46.4 µM
inactive: [1] | [2] | [3] | [4] | [6] | [7] | [8] | [9] | [10] | [19] | [20] | [11] | [12] | [13] | [14] | [15] | [16] | [17]

CCCCCCCCCc1ccc(O)cc1
inactive: [1] | [2] | [3] | [4] | [6] | [7] | [8] | [9] | [10] | [20] | [11] | [12] | [13] | [14] | [15] | [16] | [17]
active: [1] 63.2 µM | [9] 49.7 µM | [10] 184 µM | [11] 166 µM | [13] 178 µM | [14] 145 µM | [16] 17.5 µM

CCOC(=O)C(O)(c1ccc(Cl)cc1)c1ccc(Cl)cc1
active: [5] 2.98 µM | [16] 11.1 µM
inactive: [1] | [2] | [3] | [4] | [6] | [7] | [8] | [9] | [10] | [19] | [20] | [11] | [12] | [14] | [15] | [17]

COS(=O)(=O)OC
active: [13] 26.9 µM
inactive: [1] | [2] | [3] | [4] | [5] | [6] | [7] | [8] | [9] | [10] | [19] | [11] | [12] | [14] | [15] | [16]

O=NN(c1ccccc1)c1ccccc1
active: [5] 26.1 µM
inactive: [1] | [2] | [3] | [4] | [6] | [7] | [8] | [9] | [10] | [18] | [19] | [11] | [12] | [14] | [15] | [16]

O=C(N[C@H]1CN2CCC1CC2)c1cc2ccoc2cn1
active: [20] 82.4 µM
inactive: [1] | [2] | [3] | [4] | [5] | [6] | [7] | [8] | [9] | [10] | [19] | [11] | [12] | [13] | [14] | [15] | [16] | [17]
